HT1080 IDH1KD tx = kills HT-1080 cells with IDH1 knockdown | Potency, µM (titrated, usually from 46.1 µM), for inactives: at the highest dose activity, negative = toxicity, actives largely listed as cytotoxic | actives 2% (n = 360,000) | HT-1080 IDH1 knockdown viability, ATP luminescence, 48 h | AID 686971;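 further: 0% = DMSO wells and -100% = cell-free medium wells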
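IDH1KD HT-1080 cells, 750/well, RPMI + 5% FBS; compound pinned after 2 h settling; 48 h, 37 °C; CellTiter-Glo luminescence; % activity normalised to DMSO and no-cell wells; curves fitted, classed by r2 and efficacy.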
TGFb SMAD3 inh = inhibitors of TGF-b signaling. HepG2 CAGA-GFP TGF-b/SMAD3 reporter, GFP fluorescence, 18 h; TGF-beta stimulated, 500 pg/mL final. Potency, µM (top dose mostly 46.1 µM), for the others: top-dose activity, negative = inhibition, most hits filed as inhibitors. actives 1.2% (n = 410,000). AID 588855; further: on the % scale 0 is the no-effect control and ±100 the full control effect; nearly all actives have a fitted effect of over 65% in size
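Per well, imaged GFP fluorescence of HEPG2 CAGA-GFP cells gives the signal; cells get compound, then TGF-beta (500 pg/mL final), 18 h at 37 degrees C; %Activity versus -TGF-beta and +DMSO controls.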
ATXN2 expr inh = reduces ATXN2 reporter expression in HEK-293 cells | HEK-293 ATXN2-luciferase reporter, luminescence, 24 h | actives 0.72% (n = 360,000) | AID 1745845 | Potency, µM (titrated, usually from 57 µM), without a hit: top-dose activity change, negative = inhibition, most hits filed as inhibitors; further: on the % scale 0 is the no-effect control and ±100 the full control effect; nearly all actives have a fitted effect of over 55% in size
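ATXN2-luciferase reporter cells (luciferase flanked by upstream and downstream ATXN2 gene portions) were treated 24 h at 37 °C with compounds at up to 57 uM. SteadyGlo luminescence gave expression; GF-AFC fluorescence gave viability.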
HepG2 tox = counter-screen for TGF-b inhibitors: cytotoxicity in HepG2 cells; HepG2 CAGA-GFP viability, ATP luminescence, 18 h; Potency, µM (doses to about 46.1 µM), for the others: at the highest dose activity change, negative = cytotoxicity, hits mostly cytotoxic; actives 0.76% (n = 410,000); AID 588856
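HepG2 CAGA-GFP cells (1000/well, DMEM with 1% FBS) received compound, then TGF-beta at 500 pg/mL final, and were incubated 18 hours at 37 degrees C. Viability was read by CellTiter-Glo luminescence. Media-only wells were set as complete cell-killing and DMSO as no toxicity.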
ATXN viability = viability counter-screen for ATXN expression inhibitors; S2 cells (HEK-293 line with an ATXN2-luciferase reporter) viability, CellTiter-Fluor protease fluorescence, 24 h; Potency, µM (series often up to 56.7 µM), actives largely listed as cytotoxic; actives 0.49% (n = 400,000); AID 651635; further: nearly all actives have a fitted effect of over 40% in size
HT1080NT lethal = kills 2HG-producing HT-1080-NT fibrosarcoma cells | HT-1080-NT fibrosarcoma viability, CellTiter-Glo ATP luminescence, 48 h | Potency, µM (top dose mostly 46.1 µM), without a hit: at the highest dose activity, negative = less viability, hits mostly cytotoxic | actives 1.6% (n = 360,000) | AID 686970;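 further: NT is the 2HG producing partner of a matched IDH1 knockdown line; 0% = DMSO-treated cells and -100% = media-only wells without cells; nearly all actives have a fitted effect of over 55% in size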
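A 48-hour cytotoxicity screen used HT-1080-NT cells plated 2 hours before compound delivery. ATP-based CellTiter-Glo luminescence measured viability, normalized to DMSO and no-cell controls.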
Active calls of the source: *; i = inactive; ? = inconclusive; / = not tested or not shown. Most compounds without a hit are left out; they make up all but 3.9% or so of the library. The call rests on the fitted dose curve; in most records, active means well fitted curve in the direction sought with a large enough effect; inconclusive means small, poorly fitted or top-dose-only effect, or another doubt; inactive means no such curve, though single readings can be large; an effect the other way counts as inactive or inconclusive. Potency means the concentration at half of the fitted maximal effect.

SMILES | HT1080 IDH1KD tx | TGFb SMAD3 inh | ATXN2 expr inh | HepG2 tox | ATXN viability | HT1080NT lethal
O=C(c1ccc(N2CCC(NCCCn3ncc4ccccc43)CC2)cc1)N1CCc2ccccc2C1 | / | / | / | / | i | /
O=C(CSc1ccccc1)Nc1ccc(-c2nc3ccccc3[nH]2)cc1 | ? | ? | 6.9% | 15.8µM* | i | 13µM*
CN(c1ccc(O)cc1)c1nc(O)c(C2=c3ccccc3=NC2=O)s1 | -23.1% | ? | / | -24.3% | 28.2µM* | -7.3%
Cc1ccc(/C=C/c2onc(C)c2S(=O)(=O)N2CCC(C(=O)NCc3ccc(N(C)C)cc3)CC2)cc1 | / | -8.5% | / | -7.6% | / | /
O=C(Nc1ccc(Oc2ccccc2)cc1)c1csc([C@@H]2C[C@H](O)[C@@H](CO)O2)n1 | 2.59µM* | -6.0% | -15.9% | -15.9% | i | ?
O=C(C1CCCN(S(=O)(=O)c2cccc3nsnc23)C1)N1CCN(c2ccccc2F)CC1 (stereo unspecified) | / | ? | -9.3% | -17.1% | i | /
O=C1[C@H](Cc2ccccc2)NCCCC[C@@H](c2ccc(Cl)cc2)N1Cc1ccccc1 | ? | ? | ? | -68.4% | ? | ?
COc1cc(NC(=O)CCCc2nnc3n(CC(C)C)c(=O)c4sccc4n23)cc(OC)c1 | / | -12.8% | / | 1.0% | / | /
CC1(C)CC(=O)c2c(C(F)(F)F)nn(-c3ccc(C(N)=O)c(NC4CCC(O)CC4)c3)c2C1 (stereo unspecified) | / | / | 0.0968µM* | / | / | /
COc1cccc(C(=O)N/N=C(/c2ccccc2)c2ccccn2)c1 | 0.891µM* | ? | 3.98µM* | -32.7% | 10µM* | ?
CN(C)c1ccc(-c2nc3cnccn3c2Nc2cccc(C(F)(F)F)c2)cc1 | / | -22.8% | 10.8% | -5.2% | i | /
CCc1nc2c(OCc3ccc(Cl)cc3)cccn2c1N(C=O)Cc1ccccc1 | ? | ? | ? | -4.2% | ? | 23.1µM*
CCn1c2ccccc2c2cc(NC(=O)COc3ccc(C)c(C)c3)ccc21 | / | 61.6% | 2.0% | 66.0% | ? | /
CCCCN(C)CCNC(=O)c1ccc(Cn2c(=S)[nH]c3ccc(Br)cc3c2=O)cc1 | 14.6µM* | 11.2µM* | / | -38.9% | i | 20.6µM*
CC(=O)/C(C#N)=C1\NC(=O)C(Cc2ccc(F)cc2)S1 (stereo unspecified) | -15.6% | 1.2% | 88.8% | -5.2% | i | -12.3%
O=C(CCl)N(Cc1ccccc1)c1ccccc1 | 16.4µM* | 12.6µM* | 0.1% | 12.6µM* | i | 10.3µM*
C[C@H]1C(=O)N(S(=O)(=O)c2ccccc2[N+](=O)[O-])[C@H]1c1ccc(-c2ccccc2)cc1 | / | -8.9% | / | 3.4% | / | /
CCS(=O)(=O)c1ncc(Cl)c(C(=O)Nc2ccccc2OC)n1 | ? | 3.55µM* | ? | -29.3% | / | -16.8%
CCN(C(=O)c1cn(-c2ccc(OC)cc2)c(=O)c2ccccc12)c1cccc(Cl)c1 | / | 15.8µM* | / | -23.0% | / | /
Cc1cc(C)c2nc(N(CCCN(C)C)C(=O)C3=COCCO3)sc2c1 | -19.5% | -8.7% | -8.3% | -64.4% | i | -20.6%
Cc1cc(C)c(S(=O)(=O)Nc2cc(SCC(=O)O)c(O)c3ccccc23)cc1C | 20.6µM* | ? | ? | -106.2% | / | -18.9%
O=C1C(Cc2ccccc2)Nc2ncnc(N3CCc4ccccc4C3)c2N1Cc1ccc(Cl)cc1 (stereo unspecified) | ? | 17.8µM* | ? | -19.7% | ? | ?
O=c1c(Cl)c(Cl)cnn1Cc1ccc(F)cc1 | ? | ? | ? | -94.7% | / | ?
CN(C)CCNC(=O)C1CCN(Cc2cc3ccccc3n2Cc2ccccc2)CC1 | / | ? | 22.4µM* | 11.2µM* | / | /
CCOc1ccc2noc3c2c1C(=O)c1ccccc1-3 | 2.1% | ? | 5.3% | -63.6% | i | ?
SMILES | HT1080 IDH1KD tx | TGFb SMAD3 inh | ATXN2 expr inh | HepG2 tox | ATXN viability | HT1080NT lethal
COc1cccc(NC(=O)CSc2nc3c(sc4ccccc43)c(=O)n2CCN(C)C)c1 | -10.5% | ? | -10.2% | -0.6% | i | 1.6%
COc1cccc(Cc2nc3ccccc3nc2SCC(=O)N2CCN(c3ccccc3)CC2)c1 | / | -1.9% | / | -19.9% | / | /
O=C1C=CC(=O)c2c(O)c(CO)c(CO)c(O)c21 | -29.5% | 11.2µM* | ? | 10µM* | ? | -14.9%
CCc1ccc(NC(=O)CC2C(=O)N(c3cccc(OC)c3)C(=O)N2C2CCCC2)cc1 (stereo unspecified) | / | -18.8% | / | -20.3% | / | /
CC(C)(C)CC(C)(C)NCC(O)COc1c(F)cc(Br)cc1F (stereo unspecified) | 20.6µM* | ? | ? | -98.3% | ? | 20.6µM*
C=CC[C@@H](CC(=O)N(CCO)Cc1ccccc1)C(=O)NC[C@H](OC(=O)[C@@H](CC=C)Cc1ccc(F)cc1)c1ccccc1 | ? | ? | ? | -90.7% | 20µM* | ?
O=C1C=C(c2ccc3cc[nH]c3c2)C[C@@H](c2ccc3c(c2)OCO3)C1 | -79.8% | ? | -32.7% | -7.8% | ? | 18.4µM*
Cc1ccc2c(c1C)-c1c(ccc(C)c1C)C(=O)C2=O | 10.3µM* | 2.51µM* | ? | 3.98µM* | ? | 5.8µM*
COc1cccc(C2CC(c3c(-c4ccccc4)c4cc(Cl)ccc4[nH]c3=O)=NN2S(C)(=O)=O)c1OC (stereo unspecified) | 18.4µM* | ? | ? | -4.8% | i | ?
CCc1cccc(CC)c1NC(=O)CSc1nc2ccc(N3C(=O)C4C(C3=O)[C@H]3C=C[C@@H]4C3)cc2s1 (stereo partly specified) | 25.9µM* | -1.0% | -19.0% | -18.4% | i | 2.1%
CNc1ccc(Br)cc(C(=O)/C=C/c2ccc(OC)cc2OC)c1=O | -17.2% | ? | 2.6% | -2.8% | i | -7.0%
CCc1nc(SCC(=O)N2c3ccccc3CC2C)c2c(C)c(C)sc2n1 (stereo unspecified) | ? | ? | ? | -13.6% | i | 6.31µM*
Cc1ccc[n+](CC(=O)Nc2cccc([N+](=O)[O-])c2)c1 | -1.7% | ? | / | 0.3% | i | -3.9%
O=C(CNC(=O)c1ccccc1)N/N=C/c1ccc([N+](=O)[O-])s1 | -3.5% | 11.2µM* | ? | 14.1µM* | ? | -9.1%
Cc1cc2c(n1-c1ccc(C(N)=O)cc1)CC(C)(C)CC2=O | 3.6% | -7.7% | 0.9% | -1.9% | i | 9.8%
C#CCOCCOCCOCCNc1nc(N2CCN(C(=O)CCCCCCCCCCNC(=O)Cn3cc(C[C@@H](C)O)nn3)CC2)nc(N2CCN(C(=O)CCCCCCCCCCNC(=O)[C@@H]([C@H](C)O)n3cc(C)nn3)CC2)n1 | 20.6µM* | ? | ? | -1.4% | ? | 18.4µM*
CCCCCOC(=O)Nc1nc(=O)n([C@@H]2O[C@H](C)[C@@H](O)C2O)cc1F (stereo partly specified) | / | / | -9.6% | / | / | /
CCOC(=O)c1cccc(Nc2c3c(nc4ccccc24)CCC3)c1 | / | ? | ? | -40.2% | ? | /

Screening data as filed in PubChem.
